Screening results (PubChem)
CBX7 AlphaScr – CBX7 chromodomain binding inhibitors, primary screen, biochemical, AlphaScreen. Chromobox protein homolog 7 (Homo sapiens), O95931. 66,000 tested, 1.1% active. AlphaScreen His6-CBX7 / biotin-H3K27me3 peptide binding; hits give low values. normalised signal (fraction of DMSO) (no concentration beside the values); in the data active means normalised signal below about 0.5
Target sequence (O95931 whole entry, looked up): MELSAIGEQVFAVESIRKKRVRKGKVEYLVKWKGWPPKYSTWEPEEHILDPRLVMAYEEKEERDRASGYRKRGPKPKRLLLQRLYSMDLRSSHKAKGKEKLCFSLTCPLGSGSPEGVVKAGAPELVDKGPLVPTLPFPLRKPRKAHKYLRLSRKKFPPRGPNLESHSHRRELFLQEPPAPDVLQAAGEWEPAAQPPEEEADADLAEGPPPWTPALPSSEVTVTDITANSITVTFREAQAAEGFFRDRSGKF
Active calls of the source: *. Shown is part of a subset that was picked to be rich in hits.

SMILES	CBX7 AlphaScr
COc1ccccc1NC(=O)Nc1nnc(N(C)Cc2ccccc2)s1	0.919
CC(=O)Nc1ccc(C(=O)CSc2n[nH]c(-c3ccncc3)n2)cc1	0.661
O=C(O)C(NS(=O)(=O)c1cccc2cccnc12)c1ccccc1 (stereo not given)	1.02
COc1ccc(OCC(=O)Nc2ccc(-c3nc4ncccc4o3)cc2)cc1	0.9
CCc1nnc(NC(=O)c2ccc(S(=O)(=O)N(CC(C)C)CC(C)C)cc2)o1	0.104*
Cc1ccc2cc(C)c(Nc3ccc(Cl)cc3)nc2c1	1.45
CCOC(=O)N1CCN(C(=O)CSc2ccc3nnc(-c4ccccc4)n3n2)CC1	0.966
CC1CCCCN1c1nc(-c2ccccc2O)nc2ccccc12 (stereo not given)	1.01
COc1ccc(N2CCN(c3oc(COc4ccccc4OC)nc3C#N)CC2)cc1	0.554
Cc1ccccc1OCC(=O)NCCc1nc2ccccc2[nH]1	1.02
Cc1ccc(C(=O)Nc2c3c(nn2-c2cccc(Cl)c2)CSC3)cc1	0.929
Cc1ccc(OCc2nc(C#N)c(N3CC(C)CC(C)C3)o2)cc1 (stereo not given)	0.529
COc1cccc(OC)c1C(=O)Nc1ccc(S(=O)(=O)Nc2nccs2)cc1	1.02
CC(C)OCCCNC(=O)Cn1ncc2ccsc2c1=O	1.02
Cc1ccc([N+](=O)[O-])cc1-c1[nH]c(-c2ccc(F)cc2)nc1-c1ccccc1	0.479*
COc1ccc(Nc2cc(C(=O)N3CCCC3)c3ccccc3n2)cc1	0.951
Cc1ccc(S(=O)(=O)Nc2ccccc2CNc2ccccn2)cc1	0.897
CCCN1CCCc2cc(CN(CCCN3CCOCC3)C(=O)Nc3ccccc3)ccc21	0.799
Cc1nc2ncnn2c(C)c1CCC(=O)NC1CCCC1	1.03
Cc1ccc(-c2cc(C(=O)Nc3cccc(F)c3)c3ccccc3n2)cc1C	1.14
Clc1ccc(-c2nc(-c3ccccc3)c(-c3ccccc3)[nH]2)cc1Cl	0.919
CCc1nnc(NC(=O)c2ccc(S(=O)(=O)N3CCCC3)cc2)o1	0.454*
CCc1nnc(NS(=O)(=O)c2ccc(NC(=O)c3cc(Cl)ccc3OC)cc2)s1	1.23
CCCN1CCN(C(=O)C2CCCN(c3nc4ccc(OCC)cc4s3)C2)CC1 (stereo not given)	0.285*
Cc1onc(-c2ccccc2)c1C(=O)Nc1ccc(S(=O)(=O)Nc2nccs2)cc1	0.921
SMILES	CBX7 AlphaScr
CCOC(=O)c1ccccc1NC(=O)c1cc2c(-c3ccc(OC)c(OC)c3)nn(C)c2s1	1.1
CCOC(=O)c1cnc2ccc(OCC)cc2c1N1CCCC1	0.903
Cc1ccn2c(Nc3ccccc3)c(-c3ccccn3)nc2c1	0.0596*
COc1ccc(NC(=O)N(Cc2ccc(C)cc2)Cc2cccnc2)c(OC)c1	0.752
O=C(Nc1ccc2c(c1)OCO2)[C@H](Cc1ccccc1)N1Cc2ccccc2C1=O	0.417*
Fc1ccc(-c2nnc3ccc(NCc4cccc(Cl)c4)nn23)cc1	0.985
CCOC(=O)c1c(C)n(C)c2ccc(OCC(O)CN3CCN(C)CC3)cc12 (stereo not given)	1.01
COC(=O)CNC(c1ccccc1)c1cc(Br)ccc1NC(=O)c1ccccc1 (stereo not given)	1.05
CCOc1ccc(-c2cc(CCCC(=O)NCCOC)no2)cc1	1.02
CCCN1CCCc2cc(CN(C(=O)Nc3ccc(Cl)c(Cl)c3)C(C)CC)ccc21 (stereo not given)	0.587
CCc1ccc2oc(-c3ccc(NC(=O)c4cc(OC)cc(OC)c4)cc3)nc2c1	0.952
CCCCN(CCCC)S(=O)(=O)c1ccc(C(=O)Nc2nnc(C)o2)cc1	0.00474*
CC(C)CC(=O)NC(c1cccs1)c1ccc2cccnc2c1O (stereo not given)	0.102*
CCn1nnnc1-c1ccc(OC)c(S(=O)(=O)Nc2ccc(F)cc2)c1	1.04
COc1ccc(NC(=O)[C@H](CCS(C)(=O)=O)N2Cc3ccccc3C2=O)cc1OC	1.04
O=S(=O)(Nc1nccs1)c1ccc(Nc2nnc(-c3ccccc3)c3ccccc23)cc1	0.0457*
COc1ccc(-c2nnc(NC(=O)c3ccc(S(=O)(=O)N(C)Cc4ccccc4)cc3)o2)cc1	0.00785*
O=C(CCc1ccccc1)NC(c1ccc(Cl)cc1)c1ccc2cccnc2c1O (stereo not given)	0.621
CCCCN(CCCC)S(=O)(=O)c1ccc(C(=O)Nc2nc3c(s2)COc2ccccc2-3)cc1	0.965
CCc1ccc(NC(=O)N(Cc2ccc3c(c2)CCCN3CC)C2CCCC2)cc1	0.339*
O=C(Cn1nc(Cc2ccncc2)c2ccccc2c1=O)N1CCN(c2ccc(F)cc2)CC1	0.909
C=CCN(c1ccccc1)S(=O)(=O)c1ccc2[nH]cc(C(=O)NC3CCCCC3)c(=O)c2c1	0.927
COc1cc2c(cc1OC)C(c1cccc(Br)c1)CC(=O)N2 (stereo not given)	0.849
